Experimental data published in the supplement of paper PMC8253809.
“And” between values parts separate entries of the source, which are not always exact repeats. Equal values may be shown once.

What was measured:
Assay in all cases: growth inhibition (% activity, log2 RLU normalised to DMSO / staurosporine); higher = more growth inhibition
Settings in all cases: 33 µM
DIPGX29 = system: DIPGX29 (H3.3 K27M diffuse intrinsic pontine glioma line)
In short: (§1)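 The growth-inhibition value comes from CellTiter-Glo luminescence, log2-transformed, normalised per plate to % activity between solvent and positive control wells, and taken as the median over replicates. Treatment of pHGG cell lines and H9-derived neural stem cells with approved drugs was at a single final concentration of about 33 μM, in triplicate, for 7 days at 37 °C, 5% CO2.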

DIPGX37 = system: DIPGX37 (H3.3 K27M diffuse intrinsic pontine glioma line)
In short: as §1

DIPGX7 = system: DIPGX7 (H3.3 K27M diffuse intrinsic pontine glioma line)
In short: as §1

DIPGX9 = system: DIPGX9 (diffuse intrinsic pontine glioma line)
In short: as §1

HGGX39 = system: HGGX39 (paediatric high-grade glioma line)
In short: as §1

HGGX6 = system: HGGX6 (H3.3 G34R paediatric high-grade glioma line)
In short: as §1

HNSC = system: HNSC
In short: as §1

SUDIPGIV = system: SUDIPGIV (diffuse intrinsic pontine glioma line)
In short: as §1

SUDIPGVI = system: SUDIPGVI (diffuse intrinsic pontine glioma line)
In short: as §1

SUDIPGXIII = system: SUDIPGXIII (diffuse intrinsic pontine glioma line)
In short: as §1

Compound | growth inhibition (DIPGX29) | growth inhibition (DIPGX37) | growth inhibition (DIPGX7) | growth inhibition (DIPGX9) | growth inhibition (HGGX39) | growth inhibition (HGGX6) | growth inhibition (HNSC) | growth inhibition (SUDIPGIV) | growth inhibition (SUDIPGVI) | growth inhibition (SUDIPGXIII)
CNC(=O)c1cc(Oc2ccc(NC(=O)Nc3ccc(Cl)c(C(F)(F)F)c3)cc2)ccn1 | 35.1% | 67.2% | 28.2% | 25.6% | 50.7% | 32% | 76.1% | 41.2% | 60.7% | 69.3%
C=C1c2cccc(O)c2C(O)=C2C(=O)[C@]3(O)C(O)=C(C(N)=O)C(=O)[C@@H](N(C)C)[C@@H]3[C@@H](O)[C@H]12 | -0.484% | 2.83% | -0.0391% | -1.06% | 2.68% | -0.509% | 0.179% | 2.28% | -1.04% | 1.14%
Clc1cccc(Cl)c1NC1=NCCN1 | 1.49% | -3.42% | 1.12% | 0.614% | 1.32% | 0.951% | 2.98% | 0.943% | -1.83% | -1.09%
COC1=C(OC)C(=O)C(CCCCCCCCCCO)=C(C)C1=O | 3.13% | 3.03% | 2.61% | 2.12% | 2.64% | 3.84% | 5.4% | 1.6% | 3.24% | 2.03%
CCOC(=O)c1ccc(C#Cc2ccc3c(c2)C(C)(C)CCS3)nc1 | 3.83% | -0.285% | 6.1% | 9.38% | 8.54% | 6.5% | 6.59% | 8.53% | 4.1% | 1.82%
CC(C)c1nc(CN(C)C(=O)N[C@H](C(=O)N[C@@H](Cc2ccccc2)C[C@H](O)[C@H](Cc2ccccc2)NC(=O)OCc2cncs2)C(C)C)cs1 | 1.73% | 2.67% | 2.88% | 1.93% | 5.32% | 2.08% | 5.1% | -1.31% | -0.349% | -0.136%
COc1ccc(/C=C/C(=O)Nc2ccccc2C(=O)O)cc1OC | -0.16% | 2.16% | 1.32% | -0.609% | -0.29% | -0.75% | 3.65% | 0.158% | -5.28% | -1.02%
CN1CCN2c3ccccc3Cc3ccccc3C2C1 (stereo not given) | 1.33% | -0.487% | 0.702% | -0.0886% | 2.14% | -2.26% | 2.01% | -0.203% | -0.707% | -2.33%
CC1=C(/C=C/C(C)=C/C=C/C(C)=C/C=C/C=C(C)/C=C/C=C(C)/C=C/C2=C(C)CCCC2(C)C)C(C)(C)CCC1 | -2.65% | -1.75% | -0.22% | -2.07% | -4.95% | -2.28% | -2.5% | -5% | -7.28% | -0.475%
Cc1nc2n(c(=O)c1CCN1CCC(c3noc4cc(F)ccc34)CC1)CCCC2 | 2.78% | 1.21% | 3.37% | 1.08% | 3.29% | 1.84% | 0.606% | 0.111% | -0.157% | 1.25%
CC(=O)N[C@@H](CS)C(=O)O | -0.541% | 1.66% | 0.31% | -0.364% | -0.994% | -2.9% | 1.29% | 0.64% | 0.65% | 0.374%
CN(C)c1nc(N(C)C)nc(N(C)C)n1 | -3.35% | -1.75% | -1.42% | -3.04% | -3.6% | -3.16% | -5.97% | -3.04% | -2.53% | -0.234%
Oc1ncnc2[nH]ncc12 | -2.33% | -1.9% | -0.64% | -2.61% | -3.77% | -3.6% | -5.63% | -3.97% | -6.47% | 0.643%
O.O.O.O.O=C([O-])CC(O)(CC(=O)[O-])C(=O)[O-].[Li+].[Li+].[Li+] | 1.75% | 1.97% | 1.43% | 0.467% | -0.0466% | -1.34% | 26.2% | 0.611% | 1.36% | -0.99%
CCOc1nc2cccc(C(=O)O)c2n1Cc1ccc(-c2ccccc2-c2noc(=O)[nH]2)cc1 | -0.219% | 0.379% | 0.841% | 0.153% | 0.215% | -1.71% | 0.888% | -0.526% | 1.43% | -1.07%
CO[C@@H]1[C@@H](OC(N)=O)[C@@H](O)[C@H](Oc2ccc3c(O)c(NC(=O)c4ccc(O)c(CC=C(C)C)c4)c(=O)oc3c2C)OC1(C)C | -0.0643% | 3.02% | 1.66% | 0.55% | 3.59% | -2.58% | 12.1% | 4.51% | 2% | -0.64%
CC1(C)S[C@@H]2[C@H](NC(=O)[C@H](N)c3ccccc3)C(=O)N2[C@H]1C(=O)O | 0.915% and -0.852% | 0.428% and -3.6% | -0.263% and 0.439% | 2.01% and -1.14% | 0.0853% and 0.776% | 0.491% and -0.506% | -1.66% and -0.947% | 0.0994% and -1.08% | 1.4% and -3.54% | 0.006% and 0.466%
CC(C(=O)O)c1cccc(Oc2ccccc2)c1 (stereo not given) | 1.86% and -0.732% | 4.27% and 0.295% | 0.905% and -1.45% | 0.241% and -0.0623% | 1.32% and -0.621% | 2.03% and -0.313% | 0.908% and -1.16% | -2.87% and -3.43% | 3.45% and 0.152% | 0.892% and 1.49%
CO[C@H]1/C=C/O[C@@]2(C)Oc3c(C)c(O)c4c(O)c(c(/C=N/N5CCN(C6CCCC6)CC5)c(O)c4c3C2=O)NC(=O)/C(C)=C\C=C\[C@H](C)[C@H](O)[C@@H](C)[C@@H](O)[C@@H](C)[C@H](OC(C)=O)[C@@H]1C | 1.87% | 1.82% | 1.73% | 2.34% | 2.99% | 2.94% | 0.219% | -0.888% | 1.12% | 0.627%
CCN(CC)CCOC(=O)c1ccc(N)cc1 | 1.14% | -1.44% | 2.21% | 1.17% | 3.11% | 0.874% | 2.07% | 1.58% | 1.31% | 0.856%
Nc1nc(N)c2nc(-c3ccccc3)c(N)nc2n1 | 5.33% | 1.67% | 1.42% | 1.23% | 3.58% | 1.3% | 3.87% | 3.03% | 5.65% | 0.714%
O=P(O)(O)C(Cl)(Cl)P(=O)(O)O | 0.766% | -0.716% | 0.292% | 1.96% | 2.08% | -0.402% | 0.239% | 0.894% | 2.08% | -0.0137%

Compound | growth inhibition (DIPGX29) | growth inhibition (DIPGX37) | growth inhibition (DIPGX7) | growth inhibition (DIPGX9) | growth inhibition (HGGX39) | growth inhibition (HGGX6) | growth inhibition (HNSC) | growth inhibition (SUDIPGIV) | growth inhibition (SUDIPGVI) | growth inhibition (SUDIPGXIII)
COC(=O)Nc1nc2cc(Sc3ccccc3)ccc2[nH]1 | 6.86% | 10.3% | 8.12% | 9.42% | 10.7% | 10.1% | 77% | 10.8% | 4.78% | 3.48%
NCCCC(O)(P(=O)(O)O)P(=O)(O)O | -0.387% | -3.88% | 0.704% | 0.583% | -0.159% | -0.423% | 1.02% | -0.208% | 1.59% | 0.669%
CC(C)(Oc1ccc(Cl)cc1)C(=O)O | -2.6% | 1.37% | -0.722% | -1.38% | 0.448% | -2.21% | 5.23% | 0.614% | -0.459% | -0.393%
CCN(Cc1ccncc1)C(=O)C(CO)c1ccccc1 (stereo not given) | -2.54% | -1.96% | -1.34% | -0.78% | -1.19% | 0.149% | -4.87% | -1.01% | -0.507% | -1.24%
N=C(N)NCCC[C@H](N)C(=O)O | -2.37% | 0.109% | 0.302% | -2.03% | -0.487% | -4.08% | 2.28% | -1.68% | -2% | -0.232%
C[C@]12C=CC(=O)N[C@@H]1CC[C@@H]1[C@@H]2CC[C@]2(C)[C@@H](C(=O)Nc3cc(C(F)(F)F)ccc3C(F)(F)F)CC[C@@H]12 | -0.354% | -0.558% | -0.437% | 0.309% | 0.618% | 1.03% | -1.51% | -0.237% | -0.00919% | -0.463%
O=C(NCCO[N+](=O)[O-])c1cccnc1 | -0.0278% | 2.96% | 1.16% | 1.21% | 0.669% | -4.02% | 46.8% | 0.797% | 1.67% | -0.184%
CC(=O)OCC[N+](C)(C)C | 1.68% | 3.32% | 3.73% | 1.49% | 1.63% | 1.69% | 4.52% | 1.04% | 2.81% | -0.303%
O=C1c2ccccc2C(=O)C1c1ccccc1 | -0.501% | -1.03% | -0.877% | -0.146% | 1.52% | 0.118% | -1.43% | 0.701% | 0.683% | 0.357%
CC(C)[C@H](N)C(=O)OCCOCn1cnc2c(=O)nc(N)[nH]c21 | 0.298% | 0.698% | -1.22% | 1.11% | 0.616% | 1.05% | -0.55% | -0.767% | 0.129% | 1.61%
Nc1ccc(O)c(C(=O)O)c1 | 0.36% | 1.83% | 0.431% | 2.63% | 1.1% | 1.6% | 2.49% | 0.538% | 1.92% | -1.01%
O=C(O)CSCC(=O)NC1CCSC1=O (stereo not given) | 0.54% | -0.388% | -0.264% | -0.495% | 0.576% | -1.19% | -1.48% | 0.118% | 1.47% | -6.51%
[O-]n1ccccc1=S.[O-]n1ccccc1=S.[Zn+2] | 61.5% | 60.4% | 56.6% | 56.4% | 20.2% | 59.7% | 58.4% | 48.4% | 59.2% | 59.7%
NC1CCN(c2c(F)cc3c(=O)c(C(=O)O)cn(C4CC4)c3c2Cl)C1 (stereo not given) | 0.157% | -1.86% | 1.13% | 1.33% | 2.79% | -0.611% | 1.85% | -0.22% | 1.99% | -0.254%
CCOC(=O)C1=C[C@]2(CC)CCCN3CCc4c(n1c1ccccc41)[C@@H]32 | -2.05% | 0.343% | 1.55% | 0.728% | 0.726% | -1.58% | 34.5% | 1.95% | 0.167% | 3.3%
NCC1OC(OC2C(N)CC(N)C(OC3OC(CO)C(O)C(N)C3O)C2O)C(N)C(O)C1O (stereo not given) | -1.38% | 0.63% | 0.452% | -1.1% | 1.6% | -1.9% | 30.8% | -0.143% | -4.48% | -1.57%
c1ccc2[nH]c(-c3cscn3)nc2c1 | -1.25% | 0.956% | -0.782% | 0.56% | 0.84% | 1.32% | -1.65% | 0.977% | 1.13% | 0.000357%
CN1C[C@@H]2C[C@H]1CN2c1cc2c(cc1F)c(=O)c(C(=O)O)cn2C1CC1 | 2.67% | 1.22% | 2.59% | 1.98% | 6.03% | 1.06% | 7.67% | 4.42% | 3.33% | 4.88%
CO/N=C(\C(=O)N[C@@H]1C(=O)N2C(C(=O)O)=C(Cn3ccc(=N)n3CCO)CS[C@H]12)c1csc(N)n1 | -0.673% | 1.46% | 0.0521% | 0.497% | -0.232% | 0.395% | -1.19% | -0.702% | 0.0229% | 1.31%
Nc1nc2[nH]cnc2c(=S)[nH]1 | 23.3% | 12.5% | 5.75% | 17.2% | 25% | 18.7% | 63.7% | 42.5% | -1.02% | 2.55%
Clc1ccc(C(Cn2ccnc2)OCc2ccc(Sc3ccccc3)cc2)c(Cl)c1 (stereo not given) | 2.76% | 0.833% | 2.5% | 4.7% | 11.8% | 8.32% | 14% | 11.4% | 2.82% | 5.1%
